This note sets out measurements from PubChem BioAssay AID489017 (The Scripps Research Institute Molecular Screening Center, 2010).

The test has as its system Phorbol Ester. Description: off-target binding and CYP450 inhibition panel, profiling panel, selectivity assay for S1P4 antagonist project, biochemical, Ricerca HitProfilingScreen (AID 489017). The settings on record: Ricerca receptor/enzyme binding panel plus CYP450, at 10 µM, active compounds read high.

The structures appear in SMILES notation. Values without a mark were called inactive. How the calls were made is not given here.

Turning to `CCc1cccc(CC)c1NC(=O)c1ccc(-c2cc(Cl)ccc2Cl)o1`, the inhibition is -12%.

Usually inhibition stands for the relative decrease from the control value, in per cent.
